Our source for the growth values is PubChem BioAssay (NCI).

Structures are written as SMILES. Compounds without any hit were thinned out: in the full panel of roughly 83,000, 20% have a hit.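 In brief: 96-well plates, 48 h treatment, single concentration, percent growth endpoint.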 Values without a mark were called inactive. Calls of active or inactive are those of the source. The calls were made as follows: active = growth percent below 10; inactive = the rest.

The assay relates to MDA-MB-468 breast. Nature of the assay: NCI-60 one-dose screen, 48 h (100 = growth as untreated, 0 = no growth, -100 = all killed). To be noted: 10 µM unless noted.
As for `C=CCn1c(SCC(=O)Nc2ccc(C(=O)/C=C/c3ccc(Cl)cc3)cc2)nnc1-c1cc(-c2ccccc2)nc2ccccc12`, the growth was 61.6%.

As for `O=C1c2c(c3c4cc(Br)ccc4[nH]c3c3ccc4ccccc4c23)C(=O)N1O`, the growth was 62.1%. Then `Cc1cccc(-c2nnc(SCC(=O)Nc3ncc(Cc4ccccc4)s3)n2N2C(=O)CSC2=S)c1`, with 62.1%; and `O=C(NCCNc1nccc(-c2c(-c3cccc(O)c3)nc3sccn23)n1)c1cccc(C(F)(F)F)c1`, with 70.5%; and `O=S(=O)(Nc1ccc(Cl)cc1Cl)c1ccc(-c2cnc(C3CC3)o2)cc1`, with -34.2% (active). Then `CCc1cccc(-c2ccccc2)c1`, with 106%. Then `C=C/C(C)=C/C[C@]1(C)[C@H](C)[C@@H](OC(=O)CCC)[C@H](O)[C@@]23C(=C[C@H](OC)C[C@@H]12)[C@@H](OC(=O)CCC)O[C@H]3OC(C)=O`, with -69% (active); and `CCCCCCCC/C=C/CCCCCCCC1=NC(C)(C)CN1C(C)C`, with -70.1% (active); and `CN(C)c1ccc(/C=C2\C=C(c3ccccc3)N(CCc3ccccc3)C2=O)cc1`, with 98.2%.

On to `CCOC(=O)c1ccc(NC(C)=O)o1`, for which the growth was 89.3%. Then `Nc1nc2c(c3cnccc13)C(c1ccc(Cl)c(Cl)c1)Cc1cnccc1-2` (configuration not stated), with -42.2% (active); and `CC(C)(C)OC(=O)N1Cc2cc3ccccc3nc2C1CO` (configuration not stated), with 71.7%; and `O=C1C=C(OCC=C(Cl)Cl)C(=O)c2ccccc21`, with 41.5%. Then `Cn1c2ccccc2c2ccccc21`, with 101%. For the compound `O=C1OC(c2ccc(-c3ccccc3)cc2)=C/C1=C/c1c2ccccc2cc2ccccc12`, the growth was 90.2%. Then `Cc1cc(C)nc(SCC(=O)Nc2cccc(N=Cc3ccccc3O)c2)n1`, with 87.8%; and `Nc1nc(-c2cccc([N+](=O)[O-])c2)c(N=Nc2ccccc2[N+](=O)[O-])s1`, with 74.8%; and `c1ccc(-c2nc(Nc3ccc(-c4nc5ccccc5[nH]4)cc3)nc(N3CCOCC3)n2)cc1`, with -62.7% (active). Then `O=C(Nc1ccc2cc3ccc(NC(=O)NC4CCCCC4)cc3nc2c1)NC1CCCCC1`, with 105%; and `COC(=O)CC[C@@H]1O[C@@H](c2ccc(F)cc2)[C@@H](O)[C@H]1O`, with 96.5%.

As to `C[C@]12CC[C@@H]3c4ccc(O)cc4CC[C@H]3[C@@H]1C[C@H](O)C2`, the growth is 73.7%. Then `CCOc1cccc(/C(N)=N/C(N)=N/c2nc3ccccc3s2)c1`, with 85.6%. Then `CC(C)c1ccc(NC(=O)Nc2ccc(NC(=O)c3ccccc3N)cc2)cc1`, with 81.4%; and `CC1(C)C(=O)/C(=C\c2cccnc2)C[C@]2(C)[C@H]3CC[C@@H]4[C@@H](C(=O)/C=C/c5ccncc5)CC[C@@]4(C)[C@]3(C)CC[C@@H]12`, with -5.14% (active); and `O=C(O)/C=C(\c1nc2ccc([N+](=O)[O-])cc2[nH]1)c1cc(Cl)ccc1O`, with -2.53% (active). Then `CCn1c2ccc(O)cc2c2c(C)c3c[n+](C(C)C)ccc3c(C)c21`, with -19.7% (active). Consider `COc1ccc(C(=O)C(C)Br)cc1OC` (configuration not stated), for which the growth is 77.6%.
